Test results taken from PubChem BioAssay (EPA / NIEHS).
Several values for one entry are separate records, joined by “and”; a condition that tells them apart may be missing. Identical values can stand only once. Records with an inconclusive call do not appear. Some compounds were tested as several samples or in several runs, with calls that do not always agree. Activity calls are given as the source filed them. The calls were made as follows, unless noted: active = hit-call score of the fitted dose curve at least 0.9, where 1 is the maximum; inactive = score below 0.9.

Legend:
[1] = read-out: Intercellular Adhesion Molecule 1 (ICAM1), ICAM1 (gene 3383); experiment: BSK_hDFCGF_ICAM1: BioMAP Diversity Plus: hDFCGF Assay for Intercellular Adhesion Molecule 1 (ICAM1) Biomarker Activity (AID 2284287); settings: primary human foreskin fibroblasts
Method in brief: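 Primary human foreskin fibroblasts (hDFCGF system) dosed with chemical; ICAM-1 quantified by ELISA at 24 h relative to DMSO. Parallel SRB total-protein staining to assess overt cytotoxicity.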

CD40, CD40 (gene 958) = experiment: BSK_IMphg_CD40: BioMAP Diversity Plus: IMphg Assay for CD40 Biomarker Activity (AID 2284288); settings: primary human endothelial cells with macrophages
Method in brief: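 Venular endothelial cells co-cultured with macrophages (human primary), CD40 measured by ELISA 24 h after dosing. Positive-direction fit vs DMSO baseline; cytotoxicity tracked by SRB total-protein staining in parallel cultures.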

[2] = read-out: TIMP metallopeptidase inhibitor 2 (TIMP2), TIMP2 (gene 7077); experiment: BSK_hDFCGF_TIMP2: BioMAP Diversity Plus: hDFCGF Assay for TIMP metallopeptidase inhibitor 2 (TIMP2) Biomarker Activity (AID 2284289); settings: primary human foreskin fibroblasts
Method in brief: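 Primary human foreskin fibroblasts in the hDFCGF system, dosed for 24 h; TIMP-2 level measured by ELISA, fitted in the positive direction against DMSO; cytotoxicity checked in parallel by sulforhodamine B total protein staining.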

[3] = read-out: Interleukin-1 alpha (IL1a), IL1A (gene 3552); experiment: BSK_IMphg_IL1a: BioMAP Diversity Plus: IMphg Assay for Interleukin-1 alpha (IL1a) Biomarker Activity (AID 2284290); settings: primary human endothelial cells with macrophages
Method in brief: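 Human venular endothelial cells co-cultured with macrophages, IMphg system. IL-1α is measured by ELISA 24 h after dosing and fitted in the positive direction against DMSO. Cytotoxicity is assessed by SRB staining of parallel cultures.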

[4] = read-out: E-selectin (Homo sapiens) (UniProt P16581); experiment: BSK_IMphg_ESelectin: BioMAP Diversity Plus: IMphg Assay for Eselectin Biomarker Activity (AID 2284291); settings: primary human endothelial cells with macrophages
Method in brief: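 Human venular endothelial cell–macrophage co-culture, E-selectin measured by ELISA 24 h after chemical dosing. Signal fitted in the positive direction against DMSO as negative control and baseline.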

[5] = BSK_IMphg_SRB: Viability Assessment in the BioMAP Diversity Plus: IMphg Assay (AID 2284292); settings: primary human endothelial cells with macrophages;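 also: measured one day after compound addition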
Method in brief: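 Human venular endothelial cells with macrophages, 24 h after chemical dosing; total protein by 0.1% SRB staining after 10% TCA fixation, read at 560 nm. Positive-direction fitting versus DMSO baseline.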

[6] = read-out: Macrophage colony-stimulating factor (MCSF), CSF1 (gene 1435); experiment: BSK_IMphg_MCSF: BioMAP Diversity Plus: IMphg Assay for Macrophage colony-stimulating factor (MCSF) Biomarker Activity (AID 2284293); settings: primary human endothelial cells with macrophages
Method in brief: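 Co-culture of human venular endothelial cells and macrophages, 24 hours of chemical exposure. M-CSF quantified by ELISA, with parallel SRB total-protein staining for cytotoxicity; activity fitted relative to DMSO.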

[7] = read-out: Interleukin-10 (IL10), IL10 (gene 3586); experiment: BSK_IMphg_IL10: BioMAP Diversity Plus: IMphg Assay for Interleukin-10 (IL10) Biomarker Activity (AID 2284294); settings: primary human endothelial cells with macrophages
Method in brief: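 Human venular endothelial cells cocultured with macrophages, dosed 24 h; IL-10 measured by ELISA, activity relative to DMSO. Cytotoxicity assessed in parallel cultures by sulforhodamine B total-protein staining.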

[8] = BSK_IMphg_SRB.Mphg: Macrophage Viability Assessment in the BioMAP Diversity Plus: IMphg Assay (AID 2284295); settings: primary human endothelial cells with macrophages
Method in brief: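 Venular endothelial cells co-cultured with macrophages, read 24 h after dosing. Total protein measured by 0.1% SRB staining after 10% TCA fixation, absorbance at 560 nm. Fitted in positive direction against DMSO baseline.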

[9] = read-out: Thrombomodulin, THBD (gene 7056); experiment: BSK_LPS_Thrombomodulin: BioMAP Diversity Plus: LPS Assay for Thrombomodulin Biomarker Activity (AID 2284296); settings: primary human HUVEC with PBMC
Method in brief: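 Human umbilical vein endothelial cells co-cultured with PBMC and stimulated with LPS; cell-surface thrombomodulin measured by ELISA 24 hours after compound. Gain or loss versus DMSO; cytotoxicity checked by SRB staining in parallel cultures.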

CD69, CD69 (gene 969) = experiment: BSK_LPS_CD69: BioMAP Diversity Plus: LPS Assay for CD69 Biomarker Activity (AID 2284303); settings: primary human HUVEC with PBMC
Method in brief: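 Human umbilical vein endothelial cells co-cultured with PBMC under LPS stimulation, chemical exposure 24 h; cell-surface CD69 measured by ELISA and fitted in the positive direction versus DMSO.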

[10] = IUF_NPC2c_oligodendrocyte_migration_120hr: Leibniz Research Institute for Environmental Medicine (IUF) 120-hour Neural Progenitor Cell Migration Assay for Oligodendrocyte Migration (NPC2c) (AID 2284297);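 also: O4-positive oligodendrocyte migration distance divided by radial glia migration distance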
Method in brief: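 Human fetal cortex-derived neural progenitor spheres (0.3 mm) were plated on poly-D-lysine/laminin in N2 differentiation medium and exposed to 7 concentrations for 120 h, with half-medium renewal at day 3. Oligodendrocyte migration distance was normalized to radial glia migration, relative to DMSO.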

[11] = IUF_NPC2a_radial_glia_migration_120hr: Leibniz Research Institute for Environmental Medicine (IUF) 120-hour Neural Progenitor Cell Migration Assay for Radial Glia Migration (NPC2a) (AID 2284298)
Method in brief: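 Single 0.3 mm primary human fetal-cortex (GW 16-19) NPC spheres were plated on poly-D-lysine/laminin in N2 differentiation medium and exposed from day 0 for 120 h, half-medium refreshed day 3. Migration distance came from Hoechst nuclei-density imaging, relative to DMSO.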

[12] = IUF_NPC2a_radial_glia_migration_72hr: Leibniz Research Institute for Environmental Medicine (IUF) 72-hour Neural Progenitor Cell Migration Assay for Radial Glia Migration (NPC2a) (AID 2284299)
Method in brief: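 Primary hNPC spheres, fetal brain GW 16-19, on PDL/laminin; DMEM/F12 3:1 + 1% N2. Compound dosed day 0, 7 conc. + SC, half-medium refresh day 3. 72 h brightfield, migration distance core-to-front (um), 4 directions averaged.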

[13] = IUF_NPC2b_neuronal_migration_120hr: Leibniz Research Institute for Environmental Medicine (IUF) 120-hour Neural Progenitor Cell Migration Assay for Neuron Migration (NPC2b) (AID 2284300)
Method in brief: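 Primary human fetal cortex neural progenitor spheres (0.3 mm) plated on poly-D-lysine/laminin in N2 differentiation medium, exposed 120 h with half-medium refresh at day 3. TUBB3-stained neuron distance from sphere core, normalized to radial glia migration, versus DMSO.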

[14] = IUF_NPC3_neuronal_differentiation_120hr: Leibniz Research Institute for Environmental Medicine (IUF) 120-hour Neuronal Differentiation Assay (NPC3) (AID 2284301)
Method in brief: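 Single 0.3 mm neurospheres from human fetal cortex were plated in differentiation medium containing test compound. Medium was half-replaced on day 3. After 120 h cells were fixed, immunostained and imaged, and neuronal fraction was scored against DMSO control.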

[15] = IUF_NPC4_neurite_length_120hr: Leibniz Research Institute for Environmental Medicine (IUF) 120-hour Neuronal Morphology Assay for Neurite Length (NPC4) (AID 2284302)
Method in brief: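 Read-out is mean neurite length in µm of TUBB3-positive neurons, skeletonized from high-content fluorescence images after 120 h. Single 0.3 mm primary human neural progenitor spheres differentiated on poly-D-lysine/laminin under continuous compound exposure; DMSO was baseline.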

[16] = IUF_NPC5_oligodendrocyte_differentiation_120hr: Leibniz Research Institute for Environmental Medicine (IUF) 120-hour Oligodendrocyte Differentiation Assay (NPC5) (AID 2284304; active = hit-call score of the fitted dose curve at least 0.9, where 1 is the maximum;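 also: primary human fetal neural progenitor spheres plated to migrate and differentiate; share of O4-positive cells among Hoechst nuclei found by CNN image analysis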)
Method in brief: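 Primary human fetal (GW 16-19) neural progenitor spheres (0.3 mm) plated on poly-D-lysine/laminin in N2 differentiation medium, exposed from day 0 for 120 h with half-medium refresh at day 3; O4-positive cells as percent of Hoechst nuclei, CNN-identified, versus DMSO.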

[17] = IUF_NPC4_neurite_area_120hr: Leibniz Research Institute for Environmental Medicine (IUF) 120-hour Neuronal Morphology Assay for Neurite Area (NPC4) (AID 2284305; active = hit-call score of the fitted dose curve at least 0.9, where 1 is the maximum)
Method in brief: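 Neurite area is read out as the mean pixel area, excluding nuclei, of skeletonized TUBB3-positive neurons imaged after 120 h. Primary human neural progenitor spheres differentiated on poly-D-lysine/laminin with compound present from day 0. Activity was referenced to DMSO controls.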

[18] = IUF_NPC2-5_cytotoxicity_72hr: Cytotoxicity Assessment at 72 hours in the Leibniz Research Institute for Environmental Medicine (IUF) Neural Progenitor Cell Migration and Differentiation Assay for Cytotoxicity (NPC2-5) (AID 2284306; active = hit-call score of the fitted dose curve at least 0.9, where 1 is the maximum;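 also: LDH release into supernatant measured by resorufin fluorescence marking membrane damage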)
Method in brief: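 Membrane integrity loss was scored from fluorescence (RFU) of resorufin generated by LDH in culture supernatant, 72 h after dosing. Differentiating human progenitor spheres received seven serial compound concentrations alongside a solvent control.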

Measured: AC50

Chain of E-selectin (Homo sapiens) (P16581 whole entry, looked up): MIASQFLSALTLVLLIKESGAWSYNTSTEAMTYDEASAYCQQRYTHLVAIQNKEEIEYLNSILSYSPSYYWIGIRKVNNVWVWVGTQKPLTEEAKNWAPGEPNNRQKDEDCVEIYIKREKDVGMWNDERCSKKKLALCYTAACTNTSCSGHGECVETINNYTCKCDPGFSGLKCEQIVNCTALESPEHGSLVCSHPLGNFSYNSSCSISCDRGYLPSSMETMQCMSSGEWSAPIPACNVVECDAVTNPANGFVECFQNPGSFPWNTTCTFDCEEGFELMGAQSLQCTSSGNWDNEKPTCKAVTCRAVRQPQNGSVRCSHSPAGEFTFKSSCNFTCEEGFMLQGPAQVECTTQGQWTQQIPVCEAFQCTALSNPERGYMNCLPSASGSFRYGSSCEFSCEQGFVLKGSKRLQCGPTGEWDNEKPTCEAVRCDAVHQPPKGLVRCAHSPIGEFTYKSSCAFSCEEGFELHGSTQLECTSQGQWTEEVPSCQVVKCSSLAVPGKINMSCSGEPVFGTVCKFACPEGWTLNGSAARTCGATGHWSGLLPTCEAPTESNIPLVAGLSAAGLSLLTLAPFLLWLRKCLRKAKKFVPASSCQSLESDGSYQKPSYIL

Cn1cnc([N+](=O)[O-])c1Sc1ncnc2nc[nH]c12
inactive: [1] | CD40, CD40 (gene 958) | [2] | [3] | [5] | [8] | [9] | CD69, CD69 (gene 969)
active: CD40, CD40 (gene 958) 16.4 µM | [4] 2.5 µM and 9.29 µM | [6] 14.7 µM and 8.87 µM | [7] 12.6 µM

O=P(OC(CCl)CCl)(OC(CCl)CCl)OC(CCl)CCl
active: [11] 5.38 µM | [16] 4.15 µM
inactive: [10] | [12] | [13] | [14] | [15] | [17] | [18]
